Data as given in PubChem BioAssay (Tox21).
Records with an inconclusive call do not appear. Activity calls are given as the source filed them. Unless noted, calls come from the whole dose curve.

Experiments:
[1] = Nuclear factor erythroid 2-related factor 2/antioxidant responsive element (Nrf2/ARE) small molecule agonists: qHTS cell viability counter screen in human keratinocytes (AID 1919968; active = well fitted curve in the direction sought with a large enough effect in the repeat runs; an effect the other way counts as inactive or inconclusive; note: nearly all actives have a fitted effect of over 55% in size)
Summary of the method: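 Measured as CellTiter-Fluor fluorescence, this readout tracks cytotoxicity in the same wells as the ARE-luciferase screen. HaCaT reporter cells (1,500/well) received compounds after a 5 h pre-incubation and were exposed for 23 h.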

[2] = Nuclear factor erythroid 2-related factor 2/antioxidant responsive element (Nrf2/ARE) small molecule agonists: luciferase reporter gene qHTS assay in human keratinocytes (AID 1919969); note: nearly all actives have a fitted effect of over 35% in size
[3] = target: Gonadotropin-releasing hormone receptor (Homo sapiens) (UniProt P30968); test: Human gonadotropin-releasing hormone receptor (GnRHR) small molecule agonists, calcium flux assay in GnRHR-HEK293 cells (AID 1920063); note: nearly all actives have a fitted effect of over 35% in size
Chain of Gonadotropin-releasing hormone receptor (Homo sapiens) (P30968 whole entry, looked up): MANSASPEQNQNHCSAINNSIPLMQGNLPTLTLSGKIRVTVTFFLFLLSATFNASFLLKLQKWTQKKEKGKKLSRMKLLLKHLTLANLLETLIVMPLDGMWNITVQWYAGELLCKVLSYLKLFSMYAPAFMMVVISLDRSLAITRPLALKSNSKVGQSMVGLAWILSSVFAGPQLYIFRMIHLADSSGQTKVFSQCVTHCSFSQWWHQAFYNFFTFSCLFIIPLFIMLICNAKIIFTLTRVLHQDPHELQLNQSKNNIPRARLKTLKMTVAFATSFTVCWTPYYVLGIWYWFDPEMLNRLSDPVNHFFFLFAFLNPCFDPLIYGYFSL
Summary of the method: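 Fluorescence kinetics (480 nm excitation, 540 nm emission; 3 min, 1 s steps) report calcium mobilisation in human GnRHR-HEK293 cells in agonist mode. Dye incubation: 1 h, 37 C.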

[4] = target: KiSS-1 receptor (Homo sapiens) (UniProt Q969F8); test: Human kisspeptin (KISS1R) small molecule agonists, calcium flux assay in KISS1R-HEK293 cells (AID 1920064; active = well fitted curve in the direction sought with a large enough effect in the repeat runs; an effect the other way counts as inactive or inconclusive)
Chain of KiSS-1 receptor (Homo sapiens) (Q969F8 whole entry, looked up): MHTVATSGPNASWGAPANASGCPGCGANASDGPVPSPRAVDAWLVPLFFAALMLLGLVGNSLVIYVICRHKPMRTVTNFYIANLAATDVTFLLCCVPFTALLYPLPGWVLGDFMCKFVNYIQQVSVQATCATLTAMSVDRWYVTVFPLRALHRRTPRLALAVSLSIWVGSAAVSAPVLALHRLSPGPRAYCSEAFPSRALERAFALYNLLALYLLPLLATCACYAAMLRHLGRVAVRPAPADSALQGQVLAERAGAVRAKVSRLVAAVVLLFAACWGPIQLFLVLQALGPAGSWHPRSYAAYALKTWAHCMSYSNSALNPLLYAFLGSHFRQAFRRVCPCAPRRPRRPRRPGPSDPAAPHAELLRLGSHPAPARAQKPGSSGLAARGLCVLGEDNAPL
Summary of the method: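 Measures KISS1R agonism through calcium-sensitive dye fluorescence in stably transfected HEK293 cells, read for 3 min after pin-tool compound delivery; 15-point titrations in triplicate.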

[5] = G protein-coupled receptor (GPCR) small molecule agonists, calcium flux assay: HEK293 wild type cell line counter screen (AID 1920065)
Summary of the method: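 Readout: fluorescence at 480 nm excitation/540 nm emission, sampled at 1 s intervals for 3 min. Cells had been cultured 18 h, then dye-loaded 1 h at 37 C before compound or ATP addition.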

[6] = p53 small molecule agonists, cell-based qHTS assay with human liver microsomes (AID 1963577);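 note: p53 response element beta-lactamase reporter cells with liver microsomes plus NADPH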
Summary of the method: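 With metabolic activation: human liver microsomes (0.5 mg/mL final) plus NADPH (0.5 mg/mL final) added alongside compounds to p53RE-bla cells; 16 h 37 C exposure; beta-lactamase read by LiveBLAzer fluorescence.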

[7] = p53 small molecule agonists, cell-based qHTS assay with rat liver microsomes (AID 1963578)
Summary of the method: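 Metabolic activation by rat liver microsomes and NADPH, each 0.5 mg/mL final, added right after compounds to p53RE-bla reporter cells (4,000/well, plated 5 h earlier). 16 h at 37 C, then LiveBLAzer substrate for 2 h at room temperature in the dark; fluorescence read-out.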

[8] = p53 small molecule agonists, cell-based qHTS assay with human liver microsomes: qHTS cell viability counter screen (AID 1963579); note: nearly all actives have a fitted effect of over 45% in size
Summary of the method: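 Metabolic activation used human liver microsomes and NADPH, both 0.5 mg/mL final, over 16 hours at 37 C on p53RE-bla cells (4,000/well). Cytotoxicity measured by CellTiter-Glo luminescence, 30 min at room temperature.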

[9] = p53 small molecule agonists, cell-based qHTS assay with rat liver microsomes: qHTS cell viability counter screen (AID 1963580); note: nearly all actives have a fitted effect of over 45% in size
Summary of the method: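 p53RE-bla HCT-116 cells were exposed 16 h at 37 C to compounds with rat liver microsomes (0.5 mg/mL) and NADPH (0.5 mg/mL). Viability was measured in the same wells as ATP content by CellTiter-Glo luminescence.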

[10] = p53 small molecule agonists, cell-based qHTS assay: qHTS cell viability counter screen (AID 1963581); note: nearly all actives have a fitted effect of over 45% in size
Summary of the method: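 In the same plates used for the p53 bla reporter, HCT-116 cells given compounds for 16 h at 37 C received CellTiter-Glo; luminescence was recorded 30 min later at room temperature.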

[11] = p53 small molecule agonists, cell-based qHTS assay (AID 1963582; active = well fitted activation curve with a large enough effect in the signal ratio in the repeat runs, not every such curve was filed as active; the % refers to the signal ratio)
Summary of the method: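 Compounds are pin-transferred in DMSO onto p53RE-bla cells and incubated 16 h at 37 C. The B/G FRET beta-lactamase substrate is then applied for 2 h at RT and fluorescence recorded.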

[12] = target: 5-hydroxytryptamine receptor 2A (Homo sapiens) (UniProt P28223); test: 5-hydroxytryptamine receptor 2A (HTR2A) small molecule antagonists, cell-based qHTS assay (AID 1963586); note: nearly all actives have a fitted effect of over 45% in size
Chain of 5-hydroxytryptamine receptor 2A (Homo sapiens) (P28223 whole entry, looked up): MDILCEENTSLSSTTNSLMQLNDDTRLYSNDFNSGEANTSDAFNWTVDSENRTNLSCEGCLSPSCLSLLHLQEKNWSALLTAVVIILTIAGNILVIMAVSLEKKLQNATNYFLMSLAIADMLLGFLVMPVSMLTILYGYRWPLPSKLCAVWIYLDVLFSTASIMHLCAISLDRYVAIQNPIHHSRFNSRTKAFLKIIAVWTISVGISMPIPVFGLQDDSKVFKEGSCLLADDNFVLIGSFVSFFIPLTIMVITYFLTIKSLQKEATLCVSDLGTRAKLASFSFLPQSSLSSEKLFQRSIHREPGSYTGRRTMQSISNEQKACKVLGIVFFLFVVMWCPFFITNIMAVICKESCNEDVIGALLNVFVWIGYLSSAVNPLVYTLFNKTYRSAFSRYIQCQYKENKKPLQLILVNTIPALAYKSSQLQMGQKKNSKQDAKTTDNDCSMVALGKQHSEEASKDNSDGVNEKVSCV
Summary of the method: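 Antagonist-mode intracellular calcium assay: DOI (4 nM) added after 5 min compound pre-incubation at room temperature to dye-loaded HTR2A-CHO cells. Fluorescence followed for 3 min, sampled every second.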

[13] = target: 5-hydroxytryptamine receptor 2A (Homo sapiens) (UniProt P28223); test: 5-hydroxytryptamine receptor 2A (HTR2A) small molecule agonists, cell-based qHTS assay (AID 1963587); note: nearly all actives have a fitted effect of over 30% in size
Summary of the method: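 CHO cells stably expressing human HTR2A, plated 18 h, loaded with calcium dye 1 h at 37 C. Agonist mode: compounds added and intracellular calcium fluorescence recorded kinetically for 2 min at 1 sec intervals.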

[14] = target: Muscarinic acetylcholine receptor M1 (Homo sapiens) (UniProt P11229); test: Cholinergic receptor muscarinic 1 (CHRM1) small molecule antagonists, cell-based qHTS assay (AID 1963588); note: nearly all actives have a fitted effect of over 40% in size
Chain of Muscarinic acetylcholine receptor M1 (Homo sapiens) (P11229 whole entry, looked up): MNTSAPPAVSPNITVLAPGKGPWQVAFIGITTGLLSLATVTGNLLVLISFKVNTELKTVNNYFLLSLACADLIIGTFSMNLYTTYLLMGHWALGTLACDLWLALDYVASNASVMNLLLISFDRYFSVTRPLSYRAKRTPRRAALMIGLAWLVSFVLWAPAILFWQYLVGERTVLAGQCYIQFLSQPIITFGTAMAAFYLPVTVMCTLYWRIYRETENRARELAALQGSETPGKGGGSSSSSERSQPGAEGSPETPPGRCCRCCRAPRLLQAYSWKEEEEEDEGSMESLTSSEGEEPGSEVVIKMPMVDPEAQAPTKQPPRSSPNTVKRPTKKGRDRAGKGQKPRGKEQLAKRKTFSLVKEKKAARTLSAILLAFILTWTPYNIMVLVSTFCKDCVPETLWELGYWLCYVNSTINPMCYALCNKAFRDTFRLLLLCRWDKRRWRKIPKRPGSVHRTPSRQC
Summary of the method: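 CHRM1-CHO calcium-flux assay, antagonist mode. Cells were seeded 18 h, dye-loaded 1 h at 37 C and given compound for 5 min at RT, then acetylcholine was added at 50nM. FDSS fluorescence was read 3 min; 15 concentrations, three runs.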

[15] = target: Muscarinic acetylcholine receptor M1 (Homo sapiens) (UniProt P11229); test: Cholinergic receptor muscarinic 1 (CHRM1) small molecule agonists, cell-based qHTS assay (AID 1963589); note: nearly all actives have a fitted effect of over 35% in size
Summary of the method: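 Each compound was tested at 15 concentrations across three independent runs on dye-loaded CHO cells stably expressing human CHRM1, reading intracellular calcium fluorescence kinetically at 1 sec intervals.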

[16] = cAMP Responsive Elements (CRE) small molecule agonists, cell-based qHTS assay (AID 1963590)
Summary of the method: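 Cell line: CRE-bla HEK 293T; medium DMEM/10% dialyzed FBS/0.1 mM NEAA/1 mM pyruvate/25 mM HEPES; 3 h compound exposure; beta-lactamase FRET readout after 2 h substrate loading at RT.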

[17] = cAMP Responsive Elements (CRE) small molecule antagonists, cell-based qHTS assay (AID 1963591; active = well fitted inhibition curve with a large enough effect in the signal ratio in the repeat runs, not every such curve was filed as active; the % refers to the signal ratio)
Summary of the method: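 Inhibition of NKH477-driven (0.25 uM final) CRE-beta-lactamase signal in HEK293T cells, 3 h compound exposure at 37 °C, detected by FRET substrate fluorescence.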

[18] = target: Beta-2 adrenergic receptor (Homo sapiens) (UniProt P07550); test: Adrenergic beta2 receptor (ADRB2) small molecule antagonists, cell-based qHTS assay (AID 1963592); note: series mostly up to about 92 µM; nearly all actives have a fitted effect of over 50% in size
Chain of Beta-2 adrenergic receptor (Homo sapiens) (P07550 whole entry, looked up): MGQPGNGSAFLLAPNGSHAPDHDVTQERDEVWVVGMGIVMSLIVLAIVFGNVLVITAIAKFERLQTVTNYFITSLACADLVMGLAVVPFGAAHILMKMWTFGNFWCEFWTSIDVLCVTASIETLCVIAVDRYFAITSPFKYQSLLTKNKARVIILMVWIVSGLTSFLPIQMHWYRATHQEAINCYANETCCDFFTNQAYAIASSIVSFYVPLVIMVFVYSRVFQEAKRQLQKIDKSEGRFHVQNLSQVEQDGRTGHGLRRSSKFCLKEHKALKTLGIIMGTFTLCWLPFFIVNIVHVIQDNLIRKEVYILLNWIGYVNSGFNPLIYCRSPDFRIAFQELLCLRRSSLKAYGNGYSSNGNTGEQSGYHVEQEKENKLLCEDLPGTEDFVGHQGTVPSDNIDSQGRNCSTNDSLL
Summary of the method: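 Cells (CHO, stable ADRB2 overexpression) incubated 18-20hr at 37C; compounds added from DMSO; agonist mix (1nM isoproterenol, 100uM IBMX, 25uM Ro-20-1724) added; 0.5hr RT; d2-cAMP and anti-cAMP-cryptate added; 1hr RT; 665/615 nm read.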

[19] = target: Beta-2 adrenergic receptor (Homo sapiens) (UniProt P07550); test: Adrenergic beta2 receptor (ADRB2) small molecule agonists, cell-based qHTS assay (AID 1963593);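 note: CHO cells stably overexpressing human ADRB2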
Summary of the method: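 CHO cells stably over-expressing ADRB2 were plated overnight at 37C, then dosed with compounds plus a stimulation mix containing 100uM IBMX and 25uM Ro-20-1724 for 0.5hr at room temperature. cAMP was measured by HTRF competition, 1hr.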

[20] = target: D(2) dopamine receptor (Homo sapiens) (UniProt P14416); test: Dopamine D2 receptor (DRD2) small molecule agonists, cell-based qHTS assay (AID 1963594); note: nearly all actives have a fitted effect of over 35% in size
Chain of D(2) dopamine receptor (Homo sapiens) (P14416 whole entry, looked up): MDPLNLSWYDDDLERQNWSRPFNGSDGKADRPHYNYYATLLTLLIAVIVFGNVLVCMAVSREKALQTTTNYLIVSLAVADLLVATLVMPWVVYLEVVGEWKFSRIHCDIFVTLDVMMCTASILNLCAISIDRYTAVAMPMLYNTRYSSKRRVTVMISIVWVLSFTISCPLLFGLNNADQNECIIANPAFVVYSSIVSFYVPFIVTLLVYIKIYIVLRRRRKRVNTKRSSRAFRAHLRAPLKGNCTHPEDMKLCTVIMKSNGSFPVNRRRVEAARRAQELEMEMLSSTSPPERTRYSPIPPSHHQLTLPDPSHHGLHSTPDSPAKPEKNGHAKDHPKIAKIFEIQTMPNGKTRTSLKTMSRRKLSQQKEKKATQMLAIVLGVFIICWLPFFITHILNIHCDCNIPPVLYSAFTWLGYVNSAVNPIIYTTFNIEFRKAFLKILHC
Summary of the method: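 HEK293 cells stably expressing human DRD2, pre-treated with PDE inhibitor Ro20-1724 (0.1 mM final) and compound 10 min at room temperature, then stimulated with NKH477 (200nM […]) for 30 min. cAMP read by HTRF (665/620 nm).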

Measured: Potency

CC(C)=CCC/C(C)=C/C(=O)O
inactive: all assays above

CC1=CC(C)C(C=O)CC1 (stereo not given)
inactive: all assays above

Cc1nc2ccccc2s1
inactive: all assays above

O=C(O)c1ccc(CO)o1
inactive: all assays above

C=C(C)C(=O)OCCC(C)OC(=O)C(=C)C (stereo not given)
inactive: all assays above

CCCCC(CC)COCCC#N (stereo not given)
inactive: all assays above

O=C(O)c1cccc(C(F)(F)F)c1
inactive: all assays above

CC(C)C(=O)OCCOc1ccccc1
inactive: all assays above

C[N+]1([O-])CCOCC1
inactive: all assays above

CC(CO)Oc1ccccc1 (stereo not given)
inactive: all assays above
